Results filed as inconclusive are left out. Where a call stands in place of a potency, no number is given. The source made the active and inactive calls. Calls come from the whole dose curve.

Beta-2 adrenergic receptor (Homo sapiens), sequence (P07550 whole entry, looked up): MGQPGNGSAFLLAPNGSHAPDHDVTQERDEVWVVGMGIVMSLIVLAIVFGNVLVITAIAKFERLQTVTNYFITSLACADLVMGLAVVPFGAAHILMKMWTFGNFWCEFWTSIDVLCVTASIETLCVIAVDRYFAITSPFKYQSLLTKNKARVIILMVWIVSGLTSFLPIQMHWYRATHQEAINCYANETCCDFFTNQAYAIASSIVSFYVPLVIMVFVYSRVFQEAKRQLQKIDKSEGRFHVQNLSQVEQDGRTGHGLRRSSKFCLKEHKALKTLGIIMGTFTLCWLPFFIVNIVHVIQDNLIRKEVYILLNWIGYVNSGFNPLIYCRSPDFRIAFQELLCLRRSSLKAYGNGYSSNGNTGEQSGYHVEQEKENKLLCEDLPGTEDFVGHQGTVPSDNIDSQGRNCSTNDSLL

This assay addresses Beta-2 adrenergic receptor (Homo sapiens) (UniProt P07550). In words: Adrenergic beta2 receptor (ADRB2) small molecule agonists, cell-based qHTS assay (AID 1963593). The settings on record: CHO-ADRB2 cells, cAMP HTRF, 30 min; series mostly up to 92.4 µM. From the text: National Center for Advancing Translational Sciences [NCATS]
Division of Preclinical Innovation [DPI]
U.S. Environmental Protection Agency [EPA]
National Institutes of Environmental Health Sciences [NIEHS]
National Toxicology Program [NTP]
U.S. Food and Drug Administration [FDA]
Beta adrenergic receptors (Beta-ARs) belong to the G-protein coupled receptor (GPCR) superfamily, includes three subtypes - beta1, beta2, and beta3. Beta1-AR is the predominant receptor subtype expressed in the heart, and beta2-AR is expressed in the kidney, lung, blood vessel and in the heart, and beta3 is found in the adipocytes. Beta1 and 2 ARs couple to Gs protein and elevate cyclic adenosine mono phosphate (cAMP), which activates protein kinase A and leads to the downstream signaling responsible for the physiological actions. Beta-AR agonists or antagonists are the most prescribed therapeutic agents for heart failure and asthma, and these were one of the first target receptors for the rational drug design. Tox21 10K compound library was screened using the cAMP-Gs dynamic assay (Cisbio Bioassays, Shelton, CT) to identify agonists/antagonists of the Gs-coupled human adrenergic, beta2 receptor (ADRB2) in the CHO-ADRB2 cell line (Codex BioSolutions, Inc. Gaithersburg, MD), which stably over-expresses ADRB2. The principle of cAMP-Gs dynamic assay is based on HTRF technology, which facilitates the fluorescence resonance energy transfer (FRET) between donor Europium cryptate and acceptor d2-labeled cAMP. The cAMP generated within cells competes with the red acceptor, d2-labled cAMP, for binding to the monoclonal anti-cAMP-cryptate (Europium donor). An increase in intracellular cAMP leads to the disruption of FRET signal, and the signal is inversely proportional to the cAMP concentration. Isoproterenol HCl (Sigma-Aldrich, St. Louis, MO) was used as a positive control in the screening.
Tox21 Assay Protocol Summary:
CHO-ADRB2 cells were dispensed at 1,000/well in 4uL assay medium into white/solid 1536-well plates (Greiner Bio-One North America Inc., Monroe, NC) using a Multidrop Combi dispenser (ThermoFisher Scientific, Waltham, MA). The assay plates were incubated at 37C and 5% CO2 for an overnight (18-20hr). Then positive control and test compounds dissolved in DMSO were transferred to the assay plates at 23nL using a Pintool station (Wako, San Diego, CA). Following the compound and positive control transfer, 1uL stimulation mix containing 100uM IBMX and 25uM Ro-20-1724 was added to each well of the assay plates using BioRAPTR Flying Reagent Dispenser (FRD, Beckman Coulter, Brea, CA). The assay plates were incubated at room temperature for 0.5hr. Then 2.5ul each d2-labled cAMP and anti-cAMP-cryptate solutions were added separately to each well of the assay plates using an FRD and the assay plates were incubated at room temperature for 1hr.
(Quantitative high-throughput screening tests each substance at several concentrations.)
In the case of `CCC1(c2ccccc2)C(=O)N(COC)C(=O)N(COC)C1=O`, the Potency result is “inactive”.
For the molecule `CN1COCN(Cc2cnc(Cl)s2)/C1=N\[N+](=O)[O-]`, the Potency result was “inactive”.
On the same count and under the same terms, with `COP(=O)(OC)OC(Br)C(Cl)(Cl)Br` (stereo not given) the entry was “inactive”; with `CCCCN(CCCC)C(=S)[S-].CCCCN(CCCC)C(=S)[S-].[Ni+2]`, “inactive”; with `Cc1c([N+](=O)[O-])cc2c(c1[N+](=O)[O-])C(C)(C)CC2(C)C`, “inactive”.
As to `O=C(Nc1ccccc1)Nc1ccnc(Cl)c1`, the Potency entry was “inactive”.
`CCCCC(CC)COC(=O)OOC(C)(C)C` (stereo not given): the Potency result was “inactive”.
As for `C[C@H]1O[C@@H](O[C@H]2[C@@H](O)C[C@H](O[C@H]3[C@@H](O)C[C@H](O[C@H]4CC[C@@]5(C)[C@H](CC[C@@H]6[C@@H]5CC[C@]5(C)[C@@H](C7=CC(=O)OC7)CC[C@]65O)C4)O[C@@H]3C)O[C@@H]2C)C[C@H](O)[C@@H]1O`, the Potency entry is “inactive”.
Still for that read-out and setting: the same measure for `CCC(C)(c1ccc(O)cc1)c1ccc(O)cc1`: “inactive”; for `CCCCCCCCCCCCCCCCCCn1cc[n+](C)c1`: “inactive”; for `CCOP(=S)(OCC)SCCS(=O)(=O)CC`: “inactive”.
Take `CC(=O)[O-].CC(=O)[O-].[Co+2]`: the Potency entry is “inactive”.
On the same count and under the same terms, the same measure for `COP(=S)(OC)Oc1ccc([N+](=O)[O-])c(C)c1`: “inactive”.
Consider `Cc1ncsc1CCCl`, for which the Potency entry was “inactive”.
With `CC(Cl)CN(C)C` (stereo not given), the Potency result is “inactive”.
As to `N#C/C=C/c1ccccc1`, the Potency entry is “inactive”.
Still for that read-out and setting: the same measure for `CCOC(=O)C(SP(=S)(OC)OC)c1ccccc1` (stereo not given): “inactive”.
With `CCCCC(=O)Cl`, the Potency result is “inactive”.
Turning to `CC[C@]1(O)CC[C@H]2[C@@H]3CCC4=CCCC[C@@H]4[C@H]3CC[C@@]21C`, the Potency entry is “inactive”.
As to `COC(=O)c1cc(Oc2ccc(Cl)cc2Cl)ccc1[N+](=O)[O-]`, the Potency result is “inactive”.
As for `CC/C(=N\OC/C=C/Cl)C1=C(O)CC(C2CCOCC2)CC1=O` (stereo not given), the Potency entry was “inactive”.
In the case of `CCOP(=S)(OCC)SCCl`, the Potency entry is “inactive”.
As to `O=C1c2ccccc2C(=O)c2ccccc21`, the activation is -36.8% [at 19 µM] (inactive).
Take `O.O.O.O=C([O-])[C@H]([O-])[C@@H]([O-])C(=O)[O-].O=C([O-])[C@H]([O-])[C@@H]([O-])C(=O)[O-].[K+].[K+].[Sb+3].[Sb+3]`: the Potency result is “inactive”.
As for `CC(C)(C)C(=O)C(Oc1ccc(Cl)cc1)n1cncn1` (stereo not given), the Potency entry is “inactive”.
As to `[F][Sn]([c]1ccccc1)([c]1ccccc1)[c]1ccccc1`, the Potency result was “inactive”.
The same measure, in the same setting: the same measure for `O=C(Nc1ccccc1)Nc1cnns1`: “inactive”; for `Fc1ccc(Oc2ccnc3cc(Cl)cc(Cl)c23)cc1`: “inactive”.
Same read-out and setting: with `CC(C)(N)Cc1ccc(Cl)cc1` the entry was “inactive”.
As to `CCn1cc[n+](C)c1` (tested in a mixture with another compound), the Potency result was “inactive”.
`CCCSC(=O)N(CCC)CCC`: the Potency entry is “inactive”.
For `S=C=Nc1cccc2ccccc12`, the Potency entry is “inactive”.
Turning to `CCOP(=S)(OCC)SCS(=O)(=O)CC`, the Potency result was “inactive”.
With `NNC(N)=O`, the Potency result is “inactive”.
Regarding `CCC1(C2=NCCN2)Cc2ccccc2O1` (stereo not given), the Potency entry was “inactive”.
As to `NC(=O)C(Cl)Cl`, the Potency entry was “inactive”.
Consider `CCC(OC(C)=O)C(CC(C)NC)(c1ccccc1)c1ccccc1` (stereo not given), for which the Potency entry was “inactive”.
The same measure, in the same setting: the same measure for `O=S(=O)(C(Cl)(Cl)Cl)C(Cl)(Cl)Cl`: “inactive”.
Turning to `CC(Oc1cccc(Cl)c1)C(=O)O` (stereo not given), the Potency result was “inactive”.
In the case of `CCNS(=O)(=O)C(F)(F)C(F)(F)C(F)(F)C(F)(F)C(F)(F)C(F)(F)C(F)(F)C(F)(F)F`, the Potency entry is “inactive”.

For the origin of these results see PubChem BioAssay (Tox21).
